The campaign covered roughly 5,500 compounds. About 2,000 (36%) were called active. Roughly 18% stayed inconclusive and do not appear here. Rule as the data show it: active = normalized growth mostly below about 0.91 (no sharp cut-off); inconclusive = no clear call, values can overlap the other calls; inactive = mostly above about 0.92. The list shows a part of the results.
Assay: chemical genetic growth profiling, strain panel (AID 1159580);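 also: tested at 20 µM; growth read once vehicle control cultures reached saturation at 30 °C; 1 = growth at the plate median or of vehicle wells; lower values mean less growth of the strain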
Settings: S. cerevisiae deletion strains, growth OD

Measured: normalized growth

Cc1c2ccncc2c(C)c2c1[nH]c1ccccc12
active: locus YAL040C, strain CLN3, active compounds read low 0.101 | locus YCL061C, strain MRC1 (second series), active compounds read low 0.0557 | locus YDR150W, strain NUM1, active compounds read low 0.13 | locus YDR363W, strain ESC2, active compounds read low 0.153 | locus YER002W, strain NOP16, active compounds read low 0.0868 | locus YGR078C, strain PAC10, active compounds read low 0.0788 | locus YMR263W, strain SAP30, active compounds read low 0.362 | locus YNL128W, strain TEP1, active compounds read low 0.083 | locus YNL153C, strain GIM3, active compounds read low 0.0799 | locus YNL175C, strain NOP13, active compounds read low 0.0703 | locus YNL197C, strain WHI3, active compounds read low 0.0671 | locus YNL224C, strain SQS1, active compounds read low 0.0631 | locus YOR083W, strain WHI5 (second series), active compounds read low 0.079 | locus YPL055C, strain LGE1, active compounds read low 0.101

— PubChem BioAssay AID1159580 (chemical genetic matrix, 2015)
